Data on nine molecules can be found in PubChem BioAssay (Tox21).

SMILES strings stand for the structures. A number with no mark means an inactive call. Results filed as inconclusive are left out. The source made the active and inactive calls. Unless noted, calls follow the shape of the dose curve; as a rule, active = well fitted curve in the direction sought with a large enough effect in the repeat runs; inconclusive = weak or mixed curves; inactive = no such curve, though single readings can be large; an effect the other way counts as inactive or inconclusive.

A short description of assay [1]: qHTS RealTime-Glo MT Cell Viability Assay in HEK293 cells - 8 hour (AID 1224887). Also: nearly all actives have a fitted effect of over 50% in size. Also: potency is read from the fitted curve at half-maximal effect. As to activity change, negative = cytotoxicity: top concentration of the series differs between compounds. The essentials: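 600 HEK293 cells per well, dispensed already mixed with RealTime-Glo MT reagents. Compound dosing came 5 h later. The same wells were read for luminescence at 0, 8, 16, 24, 32 and 40 h of exposure at 37 C.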
A short description of assay [2]: A CellTox Green Cytotoxicity Assay to monitor cytotoxicity in HEK293 cells - 16 hour (AID 1224888). Also: nearly all actives have a fitted effect of over 35% in size. The essentials:
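Dead-cell fluorescence measured kinetically: asymmetric cyanine dye, HEK293, 600 cells/well, 5 h settle, 23 nL cpd/DMSO, 37 C, reads 0–40 h every 8 h.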

Assay [3] in a line: A CellTox Green Cytotoxicity Assay to monitor cytotoxicity in HepG2 cells - 8 hour (AID 1224890). Also: nearly all actives have a fitted effect of over 45% in size. Summed up: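 First, HepG2 cells (600/well) mixed with reagent were plated; second, after 5 h at 37 C they received compounds via pintool; third, fluorescence was measured at 0 h through 40 h at 8 h intervals.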
Assay [4] is described as follows: qHTS assay to identify small molecule antagonists of the estrogen receptor alpha (ER-alpha) signaling pathway using the BG1 cell line in the presence of 0.1 nM 17-beta-estradiol - cell viability counter screen (AID 1259241). Also: nearly all actives have a fitted effect of over 40% in size. Summed up:
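In this screen, hormone-deprived VM7Luc4E2 cells were seeded at 4,000 per well, dosed with compound and 0.1 nM estradiol final, and incubated 22 hr at 37C and 5% CO2; fluorogenic live-cell protease signal reported viability.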

Assay [5] is described as follows: qHTS assay to identify small molecule antagonists of the androgen receptor (AR) signaling pathway using the MDA cell line in the presence of 0.5 nM R1881 - cell viability counter screen (AID 1259242). Also: nearly all actives have a fitted effect of over 45% in size. Also: potency is read from the fitted curve at half-maximal effect. Summed up: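 qHTS format. MDA-kb2 (MMTV-luc, AR/GR responsive) + cpd + 0.5 nM R1881 final, 16 hr 37C/0% CO2 → CellTiter-Fluor 30 min → fluorescence intensity.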
Assay [6] concerns the target Estrogen receptor (Homo sapiens) (UniProt P03372). Description: qHTS assay to identify small molecule antagonists of the estrogen receptor alpha (ER-alpha) signaling pathway using the BG1 cell line in the presence of 0.1 nM 17-beta-estradiol (AID 1259244). Also: nearly all actives have a fitted effect of over 50% in size. Also: potency is read from the fitted curve at half-maximal effect. Summed up:
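Reporter is a stably transfected luciferase under four estrogen responsive elements in VM7Luc4E2 cells expressing native full-length ER-alpha; inhibition of 0.1 nM (final) 17beta-estradiol-driven signal over 22 h is read by luminescence.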

The nature of assay [7]: qHTS assay to identify small molecule HDAC inhibitors (AID 1259364). Also: potency is read from the fitted curve at half-maximal effect.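 Also: wild-type HCT-116 cells with endogenous class I/II HDAC activity; nearly all actives have a fitted effect of over 45% in size.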 As to activity change, negative = inhibition: top concentration of the series differs between compounds. The essentials: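 Quantitative high-throughput format: overnight-seeded HCT-116 cells got compounds for 2 hr at 37C; HDAC-Glo I/II reagent added, 30 min RT, luminescence measured.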
The nature of assay [8]: qHTS assay to identify small molecule agonists of the sonic hedgehog signaling (Shh) pathway (AID 1259368; calls by dose curve;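 also: NIH/3T3-derived 3T3Gli1-Luc cells carrying a stable Gli1-driven firefly luciferase reporter; series mostly up to about 92 µM; nearly all actives have a fitted effect of over 15% in size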). Summed up: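 Quantitative high-throughput format using a Gli1-driven firefly luciferase reporter line derived from NIH/3T3 cells. After a 24 hr compound treatment at 37 C and 5% CO2, luminescence reported Gli1 response element activity.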
Assay [9] can be described thus: qHTS assay to identify small molecule antagonists of the sonic hedgehog signaling (Shh) pathway (AID 1259369; calls by dose curve; also: nearly all actives have a fitted effect of over 45% in size; also: potency is read from the fitted curve at half-maximal effect). The essentials: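 Stable Gli1-Luc reporter NIH/3T3 clone; quantitative HTS in stimulated mode with conditioned medium. Luminescence measured after 24hr compound treatment at 37 C.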
For assay [10], the target named is Androgen receptor (Homo sapiens) (UniProt P10275). In words: qHTS assay to identify small molecule agonists of the androgen receptor (AR) signaling pathway in the presence of an antagonist (AID 1259381; calls by dose curve; also: nearly all actives have a fitted effect of over 15% in size). The essentials: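 Reporter-gene luminescence from MDA-kb2 cells exposed 16hr at 37C (0% CO2) to 15-point compound titrations with 3.0uM final nilutamide as AR antagonist.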

Assay [11] is described as follows: qHTS assay to identify small molecule antagonists of the sonic hedgehog signaling (Shh) pathway - cell viability counter screen (AID 1259367). Also: nearly all actives have a fitted effect of over 55% in size. Also: potency is read from the fitted curve at half-maximal effect. Summed up:
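CellTiter-Fluor signal in conditioned medium-stimulated 3T3 Gli1-Luc cells, 23 hr compound exposure, 37C.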

For assay [12], the target named is Estrogen receptor beta (Homo sapiens) (UniProt Q92731). In words: qHTS assay to identify small molecule agonists of the estrogen receptor beta (ER-beta) signaling pathway (AID 1259377; active = well fitted activation curve with a large enough effect in the signal ratio in the repeat runs, not every such curve was filed as active; the % refers to the signal ratio). The essentials:
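Reporter cells (HEK293T, ER-beta-UAS-bla) receive compounds or DMSO after a 6 hr pre-incubation. They then incubate 16 hr at 37C/5% CO2, and fluorescence from LiveBLAzer B/G substrate is measured after 2 hours at room temperature.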

A short description of assay [13]: qHTS assay to identify small molecule agonists of the estrogen receptor beta (ER-beta) signaling pathway - cell viability counter screen (AID 1259380). Also: nearly all actives have a fitted effect of over 30% in size. Also: potency is read from the fitted curve at half-maximal effect. The essentials:
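Steps: plate ER-beta-UAS-bla HEK293T cells, rest 6 hr; add compounds in DMSO; incubate 16 hr at 37C, 5% CO2; add FRET substrate 2 hr; add CellTiter-Glo, wait 30 min at room temperature; read luminescence.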

A short description of assay [14]: qHTS RealTime-Glo MT Cell Viability Assay in HepG2 cells - 0 hour (AID 1224889). Also: nearly all actives have a fitted effect of over 50% in size. The essentials:
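qHTS, HepG2, 600 cells/well, RealTime-Glo (NanoLuc + prosubstrate) added with cells; 5 h preincubation; DMSO compound addition; 37 C; luminescence at 0/8/16/24/32/40 h.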

A short description of assay [15]: qHTS assay to identify small molecule HDAC inhibitors - cell viability counter screen (AID 1259365). Also: series mostly up to about 92 µM; nearly all actives have a fitted effect of over 50% in size. The essentials:
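Measured quantity is CellTiter-Glo luminescence from wild-type HCT-116 cells after compound incubation of 2hr at 37C, 5% CO2; reagent developed 30min at room temperature.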

Assay [16] is described as follows: qHTS assay to identify small molecule agonists of the sonic hedgehog signaling (Shh) pathway - cell viability counter screen (AID 1259366). Also: nearly all actives have a fitted effect of over 50% in size. Also: potency is read from the fitted curve at half-maximal effect. Summed up:
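In quantitative high-throughput format, 3T3 Gli1-Luc cells were exposed to compounds for 24hr and multiplexed for viability using CellTiter-Fluor, incubated 1hr at 37C before the fluorescence read.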

The nature of assay [17]: qHTS assay to identify small molecule agonists of the androgen receptor (AR) signaling pathway in the presence of an antagonist - cell viability counter screen (AID 1259379). Also: nearly all actives have a fitted effect of over 25% in size. Also: potency is read from the fitted curve at half-maximal effect.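 As to activity change, negative = cytotoxicity: MDA-kb2 human breast cancer cells carrying an MMTV luciferase reporter; series mostly up to about 92 µM.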 The essentials: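 Nilutamide-containing (3.0uM final) MDA-kb2 cultures, 3,000 cells/well, were treated with compounds across 15 concentrations. After 16 hr at 37C with no CO2, cell viability was determined by CellTiter-Fluor fluorescence in the luciferase assay wells.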

Assay [18] concerns the target Androgen receptor (Homo sapiens) (UniProt P10275). In words: qHTS assay to identify small molecule antagonists of the androgen receptor (AR) signaling pathway using the MDA cell line in the presence of 0.5 nM R1881 (AID 1259243). Also: nearly all actives have a fitted effect of over 50% in size. The essentials:
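Antagonist mode quantitative HTS in MDA-kb2 MMTV-luciferase cells, agonist R1881 at 0.5 nM final, 16 hr exposure at 37C and 0% CO2, luminescent detection.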

The nature of assay [19]: qHTS assay to identify small molecule phospholipidosis (PLD) inducers (AID 1259344; active = well fitted curve in the direction sought with a large enough effect; an effect the other way counts as inactive or inconclusive). The essentials: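 Accumulated phospholipid, stained red by LipidTOX during 24 h compound treatment of HepG2 cells at 37 C, is quantified from images as pit number and intensity, normalised per cell using Hoechst-stained nuclei.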
The target in assay [20] is Estrogen receptor beta (Homo sapiens) (UniProt Q92731). In words: qHTS assay to identify small molecule antagonists of the estrogen receptor beta (ER-beta) signaling pathway (AID 1259378; active = well fitted inhibition curve with a large enough effect in the signal ratio in the repeat runs, not every such curve was filed as active; the % refers to the signal ratio). The essentials:
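Antagonist mode: compounds added to beta-lactamase reporter HEK293T ER-beta-UAS cells stimulated with E2 (1nM final), 16 hr at 37C. LiveBLAzer B/G FRET substrate, 2 hours room temperature, fluorescence read-out.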
% is scaled to controls: 0 for no effect and ±100 for the full control effect.

Estrogen receptor (Homo sapiens), sequence (P03372 whole entry, looked up): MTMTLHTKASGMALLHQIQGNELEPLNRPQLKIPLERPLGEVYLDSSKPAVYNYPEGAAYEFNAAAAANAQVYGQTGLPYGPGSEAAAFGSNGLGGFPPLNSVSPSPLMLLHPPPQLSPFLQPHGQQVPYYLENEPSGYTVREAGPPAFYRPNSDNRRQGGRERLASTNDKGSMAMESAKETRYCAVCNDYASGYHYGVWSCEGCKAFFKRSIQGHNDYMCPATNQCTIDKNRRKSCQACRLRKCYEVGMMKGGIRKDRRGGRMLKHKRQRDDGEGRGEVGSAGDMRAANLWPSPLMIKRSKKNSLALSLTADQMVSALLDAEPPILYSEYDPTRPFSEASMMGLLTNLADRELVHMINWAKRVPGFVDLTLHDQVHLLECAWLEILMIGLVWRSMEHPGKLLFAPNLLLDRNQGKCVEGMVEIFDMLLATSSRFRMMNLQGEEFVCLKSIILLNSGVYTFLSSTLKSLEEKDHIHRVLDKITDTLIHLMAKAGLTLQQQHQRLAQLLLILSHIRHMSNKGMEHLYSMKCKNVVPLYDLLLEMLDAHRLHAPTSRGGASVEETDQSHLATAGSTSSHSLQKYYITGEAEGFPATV
Estrogen receptor beta (Homo sapiens), sequence (Q92731 whole entry, looked up): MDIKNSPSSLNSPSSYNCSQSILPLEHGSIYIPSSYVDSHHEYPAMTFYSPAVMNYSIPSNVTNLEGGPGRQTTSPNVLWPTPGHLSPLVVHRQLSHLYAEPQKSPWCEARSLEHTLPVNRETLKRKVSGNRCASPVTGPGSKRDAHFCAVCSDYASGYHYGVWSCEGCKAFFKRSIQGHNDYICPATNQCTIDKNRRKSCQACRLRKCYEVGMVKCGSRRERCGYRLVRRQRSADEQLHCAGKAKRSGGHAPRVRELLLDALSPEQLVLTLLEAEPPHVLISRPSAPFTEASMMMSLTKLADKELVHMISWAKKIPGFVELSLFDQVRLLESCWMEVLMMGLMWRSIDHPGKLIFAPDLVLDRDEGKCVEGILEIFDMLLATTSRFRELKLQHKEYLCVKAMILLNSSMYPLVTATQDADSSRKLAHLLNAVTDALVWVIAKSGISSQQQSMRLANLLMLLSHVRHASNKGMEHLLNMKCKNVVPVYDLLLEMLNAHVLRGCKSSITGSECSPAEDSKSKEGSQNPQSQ
Androgen receptor (Homo sapiens), sequence (P10275 whole entry, looked up): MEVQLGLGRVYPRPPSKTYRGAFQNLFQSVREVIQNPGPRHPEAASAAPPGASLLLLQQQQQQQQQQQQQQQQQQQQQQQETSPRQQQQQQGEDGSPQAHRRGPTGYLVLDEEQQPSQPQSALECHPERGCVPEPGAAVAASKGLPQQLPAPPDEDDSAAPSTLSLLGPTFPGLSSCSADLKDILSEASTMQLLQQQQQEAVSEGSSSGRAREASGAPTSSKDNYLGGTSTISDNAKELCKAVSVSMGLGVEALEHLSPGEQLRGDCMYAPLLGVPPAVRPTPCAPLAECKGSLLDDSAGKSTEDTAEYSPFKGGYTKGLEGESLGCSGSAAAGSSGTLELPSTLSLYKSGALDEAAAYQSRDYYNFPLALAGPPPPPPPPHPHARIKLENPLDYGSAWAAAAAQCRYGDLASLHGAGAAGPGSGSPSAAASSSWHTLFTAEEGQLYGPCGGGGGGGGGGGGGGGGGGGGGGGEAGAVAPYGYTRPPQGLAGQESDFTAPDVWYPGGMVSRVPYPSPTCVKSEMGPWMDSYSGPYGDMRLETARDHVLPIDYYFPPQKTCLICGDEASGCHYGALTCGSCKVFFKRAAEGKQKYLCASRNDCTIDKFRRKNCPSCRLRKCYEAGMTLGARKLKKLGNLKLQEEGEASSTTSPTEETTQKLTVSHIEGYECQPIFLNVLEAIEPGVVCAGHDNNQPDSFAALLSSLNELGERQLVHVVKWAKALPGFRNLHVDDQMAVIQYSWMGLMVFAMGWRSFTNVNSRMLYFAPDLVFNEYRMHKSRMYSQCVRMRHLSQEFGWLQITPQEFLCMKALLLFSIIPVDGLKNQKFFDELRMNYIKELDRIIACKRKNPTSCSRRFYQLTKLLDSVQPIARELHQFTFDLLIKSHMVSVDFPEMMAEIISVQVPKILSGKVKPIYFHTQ

Take `CC/C=C\C/C=C\C/C=C\CCCCCCCC(=O)OC`: the Potency result in assay [1], in assay [2], in assay [3], in assay [4], in assay [5] and in assay [6] was “inactive” throughout. Further, the Potency entry in assay [7], in assay [8] and in assay [10] was “inactive” each time. The Potency in [9] was 43.3 µM (active).

As to `Nc1cc([N+](=O)[O-])cc(Cl)c1O`, the Potency entry in assay [1], in assay [2], in assay [3], in assay [4], in [5] and in assay [6] was “inactive” throughout. In addition, the Potency result in assay [7], in assay [11], in assay [8], in [9] and in assay [13] was “inactive” in each case. Moreover, the call in [12] was inactive.

For the molecule `Oc1ccc(C2(c3ccc(O)c(C4CCCCC4)c3)CCCCC2)cc1C1CCCCC1`, the Potency in assay [1] is 43.6 µM (active); in assay [5] it was 43.3 µM (active); in assay [6], 43.3 µM (active); in assay [16] it was 19.3 µM (active); in assay [11], 21.7 µM (active); in assay [9] it was 12.2 µM (active). Also, the Potency in [17] was 43.3 µM (active); in assay [13], 19.3 µM (active). Moreover, the Potency result in assay [2], in assay [14], in assay [7], in assay [15] and in [8] was “inactive” in each case.

For the molecule `[Cl][Dy]([Cl])[Cl]`, the Potency entry in assay [1], in assay [2], in assay [14], in assay [3], in assay [5] and in assay [7] was “inactive” in each case. The Potency entry in [15], in [11], in assay [8], in assay [17] and in [13] was “inactive” throughout. For the same molecule, the Potency in assay [9] is 8.63 µM (active).

For the molecule `C=CC(=O)OCCOC1C2CCC1C1CC=CC12` (centres undefined), the activity change, negative = cytotoxicity was -0.849% [at 15.8 µM] in assay [1], 0.54% [at 19 µM] in assay [4], 3.58% [at 19 µM] in [15] and -0.168% [at 19 µM] in [13]. Further, the activity change in assay [2] is -0.617% [at 15.8 µM, active compounds read high]; in assay [8], -1.29% [at 18.9 µM, active compounds read high]. Also, the cytotoxicity increase in assay [3] was -9.41% [at 15.8 µM]. Besides, the viability change, negative = cytotoxic in assay [5] is 0.35% [at 19 µM]; in assay [16] it was 9.3% [at 19 µM]; in [11] it was 5.82% [at 19 µM]. In addition, the activity, negative = inhibition in [18] was -0.369% [at 19 µM]. Moreover, the activity change, negative = inhibition in assay [7] is 5.48% [at 19 µM]; in [9], 6.04% [at 19 µM]. Further, the activation in assay [10] was 0.68% [at 19 µM].

As for `COc1c(Br)cc(Br)c(C)c1Br`, the Potency entry in assay [1], in assay [2], in [3], in assay [4], in assay [5] and in assay [7] was “inactive” each time. In addition, the Potency entry in [15], in assay [16], in [11], in [8], in [9] and in assay [17] was “inactive” in each case. The Potency entry in [13] is “inactive”.

For the molecule `O=C(Nc1ccccc1)c1cc(Cl)ccc1O`, the Potency entry in assay [1], in assay [2], in [14], in assay [3], in assay [15] and in [8] was “inactive” in each case. In addition, the Potency is 17.2 µM (active) in [5]; 12.2 µM (active) in assay [6]; 0.686 µM (active) in [7]; 54.5 µM (active) in assay [11]; 15.4 µM (active) in [9]; 13.7 µM (active) in [17]. In addition, in [12], the outcome was inactive.

For the molecule `COc1cc([C@@H]2c3cc4c(cc3[C@@H](O[C@@H]3O[C@@H]5CO[C@@H](C)O[C@H]5[C@H](O)[C@H]3O)[C@H]3COC(=O)[C@H]23)OCO4)cc(OC)c1O`, the Potency entry in [1], in assay [2], in assay [14], in assay [3], in assay [5] and in assay [19] was “inactive” in each case. For the same molecule, the Potency entry in assay [7], in assay [15], in assay [8], in [20], in assay [17] and in assay [13] was “inactive” throughout. In addition, the Potency in assay [11] was 60.4 µM (active). For the same molecule, the outcome in assay [12] was inactive.

In the case of `Oc1cccc2c(O)cccc12`, the Potency result in assay [1], in assay [2], in assay [14], in assay [3], in [5] and in assay [7] was “inactive” in each case. Further, the Potency result in assay [15], in assay [8] and in assay [17] was “inactive” each time. Further, the Potency in assay [6] is 54.5 µM (active); in assay [11], 30.6 µM (active); in assay [9], 10.9 µM (active); in assay [13] it was 61.1 µM (active).
